Data: ChEMBL document CHEMBL1201862, “PubChem BioAssay data set” (2004)
In all, about 53,000 […] went through this assay and about 4,900 (9.2%) were called active. Rule as the data show it: active = GI50 up to about 1.1 µM and inactive = higher. Many of the other results were omitted from the sample, so actives are more common in it than they were. Results with a measured potency or affinity are listed apart.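 Five compound concentrations were applied to cells in 96-well plates for 48 hours; endpoints were derived by simple linear interpolation of the resulting dose-response curve. GI50 is the concentration that inhibits growth by half.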

system: NCI-H522; assay: NCI tumour cell line growth inhibition, 48 h

| Substance | GI50 |
| --- | --- |
| MERCURIC CHLORIDE, CHEMBL1374360 | 518 nM |
| DIBUTYLDICHLOROSTANNANE, CHEMBL1088184 | 130 nM |
| DICHLORODIPHENYLSTANNANE, CHEMBL1088185 | 1000 nM |
